TGFb inhibitor: inhibitors of TGF-b signaling | HepG2 CAGA-GFP TGF-b/SMAD3 reporter, GFP fluorescence, 18 h; TGF-beta stimulated, 500 pg/mL final | Potency, µM (doses to about 46.1 µM), most hits filed as inhibitors | 410,000 compounds, 1.2% hits; further: nearly all actives have a fitted effect of over 65% in size
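Smad-responsive CAGA-GFP expression was quantified in HEPG2 cells exposed to compounds and 500 pg/mL final TGF-beta for 18 h at 37 degrees C; unstimulated wells defined full inhibition.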
HepG2 tox: kills HepG2 cells in TGF-b inhibitor counter-screen; HepG2 CAGA-GFP viability, ATP luminescence, 18 h; Potency, µM (top dose mostly 46.1 µM), usual class: cytotoxic; 410,000 compounds, 0.76% hits; AID 588856
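HepG2 CAGA-GFP cells (1000/well, DMEM with 1% FBS) received compound, then TGF-beta at 500 pg/mL final, and were incubated 18 hours at 37 degrees C. Viability was read by CellTiter-Glo luminescence. Media-only wells were set as complete cell-killing and DMSO as no toxicity.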
ATXN2 expr inh: ATXN2 expression inhibition. HEK-293 ATXN2-luciferase reporter, luminescence, 24 h. Potency, µM (doses to about 57 µM), actives largely listed as inhibitors. 360,000 compounds, 0.72% hits. AID 1745845; further: nearly all actives have a fitted effect of over 55% in size
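qHTS (up to 57 uM final) was run with 24 h compound exposure of reporter cells at 37 °C. Each well was multiplexed: SteadyGlo luminescence measured ATXN2-luciferase expression after a fluorogenic Gly-Phe-AFC viability readout (25 uM final).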
A549 viability: counter-screen for Nrf2 inhibitors: cytotoxicity in A549 cells | A549 ARE-Fluc cells, CellTiter-Fluor viability, 18-24 h | Potency, µM (top dose mostly 46 µM), most hits filed as inhibitors | 390,000 compounds, 0.16% hits | AID 504648
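Cytotoxicity counterscreen: CellTiter-Fluor fluorescence was measured in A549 ARE_Fluc cells after 18-24 h of compound exposure in a concentration series. The subsequent BugLite luminescent read reports ARE-luciferase activity.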
Nrf2 block: blocks Nrf2 signaling | A549 ARE-Fluc reporter, luciferase luminescence, 18-24 h | Potency, µM (series often up to 46 µM), actives largely listed as inhibitors | 360,000 compounds, 2.1% hits | AID 504444; further: nearly all actives have a fitted effect of over 60% in size
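Quantitative HTS in A549 cells stably bearing an antioxidant response element-firefly luciferase construct. Inhibition of Nrf2-driven transcription was scored by luminescence after 18-24 h of compound exposure at 37 °C.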
ATXN viability: cell viability loss in ATXN counter-screen | Potency, µM (doses to about 56.7 µM), actives largely listed as cytotoxic | 400,000 compounds, 0.49% hits | S2 cells (HEK-293 line with an ATXN2-luciferase reporter) viability, CellTiter-Fluor protease fluorescence, 24 h | AID 651635; further: nearly all actives have a fitted effect of over 40% in size
Numbers stand for hits; ! = not active in a repeat; [ ] = remark or other dose. In the library only some 3.8% were active in any assay of this set; here they are far more common. The call rests on the fitted dose curve; in most records, active means well fitted curve in the direction sought with a large enough effect; inconclusive means small, poorly fitted or top-dose-only effect, or another doubt; inactive means no such curve, though single readings can be large; an effect the other way counts as inactive or inconclusive.

Screening CCNc1nc(NC(C)(C)C)nc(N2CCCC2)n1 returned TGFb inhibitor inactive, HepG2 tox inactive, ATXN2 expr inh inactive, A549 viability inconclusive, Nrf2 block inactive and ATXN viability inconclusive.
`CN[C@@H]1C[C@H]2O[C@@](C)([C@H]1OC)n1c3ccccc3c3c4c(c5c6ccccc6n2c5c31)C(=O)N[C@H]4O` gave ATXN2 expr inh 1.2µM.
`Cc1nnsc1C(=O)NC1CCCc2c1cnn2-c1cc(F)cc(F)c1` (stereo unspecified) gave TGFb inhibitor inactive, HepG2 tox inactive, ATXN2 expr inh inactive, A549 viability inactive, Nrf2 block inconclusive and ATXN viability inactive.
`Cc1ccc(CNC(=O)c2ccccc2NS(=O)(=O)c2ccc(Cl)nc2)cc1` gave TGFb inhibitor 16µM, HepG2 tox inactive, ATXN2 expr inh inactive, A549 viability inactive, Nrf2 block inconclusive and ATXN viability inconclusive.
`COC(=O)c1cc(NC(=O)c2ccc(Cn3cc(Cl)cn3)o2)cc(C(=O)OC)c1` gave TGFb inhibitor inactive, HepG2 tox inactive, ATXN2 expr inh inconclusive, A549 viability inconclusive, Nrf2 block 21µM and ATXN viability 20µM.
For Cc1ccn2c(NC3CCCCC3)c(-c3cccc(SC4CCCCC4)c3)nc2c1 the results were TGFb inhibitor inconclusive, HepG2 tox inactive, ATXN2 expr inh inconclusive, A549 viability inactive, Nrf2 block inconclusive and ATXN viability inconclusive.
`Cc1ccc(C)c(N2CCN(C3(c4ccccc4)C(=O)c4ccccc4C3=O)CC2)c1` gave TGFb inhibitor inactive, HepG2 tox inactive, ATXN2 expr inh inactive, A549 viability inactive, Nrf2 block inactive and ATXN viability inactive.
`CCC(=O)N(CC)C1=C(O)c2ccccc2C(=O)C1=O` gave TGFb inhibitor inactive, HepG2 tox inactive, ATXN2 expr inh inactive, A549 viability inactive and Nrf2 block inactive.
For CCOC(=O)CCC(=O)Nc1ncnc2c1C(c1ccccc1)c1c(ccc3ccccc13)O2 (stereo unspecified) the results were TGFb inhibitor inconclusive, HepG2 tox inactive, ATXN2 expr inh inconclusive, A549 viability inconclusive, Nrf2 block 6.5µM! and ATXN viability inconclusive.
`Cc1cccc(N2CCN(C(=O)CN3CCSc4ccccc43)CC2C)c1` (stereo unspecified) gave TGFb inhibitor inactive, HepG2 tox inactive, ATXN2 expr inh inactive, A549 viability inactive and ATXN viability inconclusive.
CC(C)(C)c1csc(NC(=O)c2ccncc2)n1 was read as TGFb inhibitor inactive, HepG2 tox inactive, ATXN2 expr inh inactive, A549 viability inactive, Nrf2 block 16.4µM and ATXN viability inconclusive.
Screening COc1ccc(CC(=O)Nc2ccc(S(=O)(=O)Nc3cc(C)nc(C)n3)cc2)cc1OC returned TGFb inhibitor inactive, HepG2 tox inactive and ATXN viability inactive.
Screening CC1(C)SC(=S)N(/N=C/c2ccccc2)C1N(O)C(=O)Nc1ccc([N+](=O)[O-])cc1 (stereo unspecified) returned TGFb inhibitor inconclusive, HepG2 tox 11µM, ATXN2 expr inh inactive, A549 viability inconclusive, Nrf2 block inconclusive and ATXN viability inactive.
For Cc1ccc(Nc2nc(N)nc(CN3CCN(Cc4ccc5c(c4)OCO5)CC3)n2)cc1C the results were TGFb inhibitor inactive, HepG2 tox inactive, ATXN2 expr inh inactive, A549 viability inactive, Nrf2 block inactive and ATXN viability inactive.
For CC(C)(C)NC(=O)CSc1nc(Cc2ccccc2)nc2ccccc12 the results were TGFb inhibitor inconclusive, HepG2 tox inactive, ATXN2 expr inh inactive, A549 viability inactive, Nrf2 block inconclusive and ATXN viability inactive.
Screening Cc1cccc(-n2ncc3c(N4CCOCC4)ncnc32)c1 returned TGFb inhibitor inactive, HepG2 tox inactive, ATXN2 expr inh 10µM, A549 viability inactive, Nrf2 block inconclusive and ATXN viability inactive.
Screening CC1CN(C(=O)N2CCC(C(=O)NCCCc3ccccc3)CC2)c2cc(Cl)ccc2O1 (stereo unspecified) returned TGFb inhibitor 14µM, HepG2 tox inactive, A549 viability inactive and Nrf2 block inactive.
Screening CCOc1ccc(N(C)C(=O)c2oc(=O)c3ccccc3c2-c2ccccc2)cc1 returned TGFb inhibitor 15.8µM, HepG2 tox inactive, A549 viability inactive and Nrf2 block inconclusive.
For COC(=O)c1cc(S(=O)(=O)Nc2ccc(C)cn2)c[nH]1 the results were TGFb inhibitor inactive, HepG2 tox inactive, A549 viability inactive, Nrf2 block inactive and ATXN viability inactive.
Screening O=C(Nc1ccn(Cc2c(F)c(F)cc(F)c2F)n1)c1ccc(COc2ccccc2Cl)cc1 returned TGFb inhibitor inactive, HepG2 tox inactive, ATXN2 expr inh inactive, A549 viability inactive[1.84 µM], Nrf2 block 21µM and ATXN viability inactive.
Screening CC[C@H](C)[C@@H](CNC)NC[C@@H](Cc1ccc(O)cc1)NCC(C)(C)C returned TGFb inhibitor inactive, HepG2 tox inactive, ATXN2 expr inh inactive, A549 viability inactive, Nrf2 block inactive and ATXN viability inactive.
Screening CCOC(=O)C1CCN(C(=O)COC(=O)c2ccc([N+](=O)[O-])o2)CC1 returned TGFb inhibitor 18µM, HepG2 tox 13µM, ATXN2 expr inh inactive, A549 viability inactive, Nrf2 block inactive and ATXN viability inactive.
O=C(OCC(=O)c1ccc(Cl)s1)c1ccc(CO)cc1 was read as TGFb inhibitor inactive, HepG2 tox inactive, ATXN2 expr inh inactive, A549 viability inactive, Nrf2 block inactive and ATXN viability inactive.
For Cc1nc2nc(C)n(CCN3CCOCC3)c(=O)c2c(-c2cccc([N+](=O)[O-])c2)c1C(=O)CCCCCCCCCCN1CCC(c2ccccc2)(c2ccccc2)CC1 the results were TGFb inhibitor 7.1µM, HepG2 tox 11µM, ATXN2 expr inh inconclusive, A549 viability inconclusive and Nrf2 block inconclusive.
For Cc1cc(NCc2ccccn2)n2nc(C)c(-c3ccc(Cl)cc3)c2n1 the results were TGFb inhibitor inconclusive, HepG2 tox 14µM, ATXN2 expr inh inconclusive, A549 viability inactive, Nrf2 block 16µM and ATXN viability inactive.
`Cc1ccccc1NC(=O)c1sc2nc(N3CCOCC3)c3c(c2c1N)CC(C)(C)OC3` gave TGFb inhibitor inactive, HepG2 tox inactive, ATXN2 expr inh inactive, A549 viability inactive, Nrf2 block inactive and ATXN viability inactive.
Screening COc1cc(Cl)c(NC2=CC(=O)C(=O)c3ccccc32)c(OC)c1 returned TGFb inhibitor 5µM, HepG2 tox 3.5µM, ATXN2 expr inh inconclusive, A549 viability inconclusive, Nrf2 block inconclusive and ATXN viability 25µM.

Assay outcomes: PubChem BioAssay, National Center for Advancing Translational Sciences (NCATS)
